Assay results taken from the supplement of paper PMC8371130.
Where a name gives a salt, the structure may show the parent alone.

Test system: HL-1
Test: relative cell viability (CellTiter-Glo) vs DMSO control (% of DMSO control); higher = more viable cells
Details: oxygen condition: hypoxia 48 h (1% O2) + reoxygenation 24 h; 1000 nM
How it was run: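 HL-1 mouse atrial cardiomyocytes were seeded into 384-well plates at 1000 cells per well along with compounds at 40, 200, 1000 or 5000 nM in 0.01% DMSO. After one day, the cells were moved to a hypoxic workstation (1% O2) for 48 h and then reoxygenated for 24 h in a normal incubator, while others remained in normoxia for the same period. Cell viability was measured by CellTiter-Glo luminescence and normalised to vehicle-treated control cells.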

| Structure (SMILES) | relative cell viability |
| --- | --- |
| N[C@@H](CSCCCO)C(=O)O [Fudosteine] | 109 |
| Nc1nnc(-c2cccc(Cl)c2Cl)c(N)n1 [Lamotrigine] | 108 |
| Cn1nnc2c(C(N)=O)ncn2c1=O [Methazolastone] | 111 |
| COCCc1ccc(OCC(O)CNC(C)C)cc1 (stereo not given) [Metoprolol tartrate] | 105 |
| CC(=O)OCC[N+](C)(C)C [Acetylcholine chloride] | 101 |
| NS(=O)(=O)c1cc2c(cc1Cl)NCNS2(=O)=O [Hydrochlorothiazide] | 110 |
| CCN(CC)CCNC(=O)c1c(C)[nH]c(/C=C2\C(=O)Nc3ccc(F)cc32)c1C [Sunitinib Malate] | 107 |
| Cc1ncc(C[n+]2csc(CCO)c2C)c(N)n1 [Thiamine HCl] | 102 |
| CCCCCCCCCCC[C@@H](C[C@@H]1OC(=O)[C@H]1CCCCCC)OC(=O)[C@H](CC(C)C)NC=O [Orlistat] | 94.9 |
| O=c1c(-c2ccc(O)cc2)coc2cc(O)ccc12 [Daidzein] | 105 |
| O=C(O)/C=C/c1ccc(Cn2ccnc2)cc1 [Ozagrel] | 85.7 |
| Cc1cccc(C)c1NC(=O)C1CCCCN1C (stereo not given) [Mepivacaine HCl] | 121 |
| CC[C@@]1(O)C(=O)OCc2c1cc1n(c2=O)Cc2cc3c(CN(C)C)c(O)ccc3nc2-1 [Topotecan HCl] | 19.8 |
| N[C@@H]1CCCCN(c2c(F)cc3c(=O)c(C(=O)O)cn(C4CC4)c3c2Cl)C1 [Besifloxacin HCl] | 96.7 |
| O=P(O)(O)C(O)(Cn1ccnc1)P(=O)(O)O [Zoledronic Acid] | 100 |
